The record followed here is PubChem BioAssay (NCI).

Compounds without any hit were thinned out: in the full panel of roughly 83,000, 20% have a hit.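 96-well plates, one dose, 48 hours. Percent growth reported; active if below 10.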 A number with no mark means an inactive call. Activity calls are given as the source filed them.

The subject of this assay is NCI-H23 lung. Put plainly: NCI-60 one-dose screen, 48 h (100 = growth as untreated, 0 = no growth, -100 = all killed). Particulars: 10 µM unless noted.
`COc1cc(-c2nc(C(=O)NCC(=O)NO)nn2-c2ccc(Cl)cc2)cc(OC)c1OC`: the growth is 97.1%. Take `C=C1C(=O)O[C@H]2[C@H]1CC/C(C=Nc1ccc(C(F)(F)F)cc1N)=C\CC[C@@]1(C)O[C@@H]21`: the growth was 12.4%. With `CSc1nc(NCCO)c(C#N)c(-c2cccc([N+](=O)[O-])c2)n1`, the growth was 99.5%. The same measure for `Cn1c(=O)[nH]c(=O)c2nc(CCC(=O)NCCC(=O)O)c(=O)[nH]c21`: 97.5%. The same measure for `C=CC(=O)Nc1cccc(-c2nc(SC)nc(Nc3ccccc3OC)c2C#N)c1`: 55.5%; for `CC1=C[C@H]2c3c(c(O)c(O)c4oc5c(C)cccc5c(=O)c34)[C@H](c3cc(O)c(O)c4oc5c(C)cccc5c(=O)c34)[C@H]2C(C)(C)C1`: -15.2% (active); for `COc1ccc(/C=C(\C#N)C(=O)Nc2cccc(Nc3nc(SC)nc(-c4cccc([N+](=O)[O-])c4)c3C#N)c2)cc1OC`: 88.5%. As for `CCN(CC)c1ccc(/C=N\NC(=O)/C=C/C=C/c2ccc3c(c2)OCO3)c(O)c1`, the figure is 49.7%; as for `CC(C)(C)c1cc(/C=N\NC(=O)/C=C/C=C/c2ccc3c(c2)OCO3)c(O)c(C(C)(C)C)c1`, 90.5%; as for `CN(C)CCCNc1c2ccccc2nc2ccccc12`, 93.3%. `CN1CCN(c2nc(NCCCCNc3ccnc4cc(Cl)ccc34)c3ccccc3n2)CC1`: the growth is 82.8%.

`COc1cc2c(cc1-c1c(C)noc1C)ncc1nc(C3CCOCC3)n([C@@H](C)COC(F)F)c12`: the growth is 64.6%.

`CC(C)C[C@@H](NC(=O)[C@@H](Cc1ccccc1)NC(=O)c1cnccn1)B1Oc2ccc(C[C@H](NC(=O)[C@H](Cc3ccc4c(c3)OB([C@@H](CC(C)C)NC(=O)[C@@H](Cc3ccccc3)NC(=O)c3cnccn3)O4)NC(=O)[C@@H](N)CC3CCC4OB([C@@H](CC(C)C)NC(=O)[C@@H](CC5CCCCC5)NC(=O)C5CNCCN5)OC4C3)C(=O)NCCCC[C@@H]3NC(=O)[C@@H](Cc4ccccc4)NC(=O)[C@H](CC(=O)O)NC(=O)CNC(=O)[C@H](CCCNC(=N)N)NC3=O)cc2O1` (some centres not stated): the growth is -41.3% (active). As to `CCc1nc(N)nc(N)c1C#CC(C)c1cc(-c2ccnc(C)c2)c2oc(C)nc2c1` (configuration not stated), the growth is 5.82% (active). Consider `COc1ccc(/C=C/c2nc3ccccc3nc2/C=C/c2ccc(OC)cc2)cc1`, for which the growth is 93.5%. Consider `Cc1nc(/N=C(\N)NC(=O)Nc2cccc([N+](=O)[O-])c2)sc1C`, for which the growth is 81.8%. As to `CCCCN(CCCC)CCCn1c(-c2ccccc2)ccc1-c1ccccc1`, the growth was 52.9%. In the case of `Oc1ccc(N=Cc2ccccc2O)cc1`, the growth was 92.3%.

Regarding `NC(N)=N/N=C(/c1ccccc1)c1ccc(F)cc1`, the growth is 3.78% (active).

For the molecule `COc1ccc(Nc2nc(SC)nc(-c3cccc([N+](=O)[O-])c3)c2C#N)cc1`, the growth is 73.6%. Regarding `COc1ccc(CCNc2nc3c(c(=O)n(Cc4ccc(Br)cc4)c(=O)n3C)n2C)cc1OC`, the growth is 84.1%. With `COc1cccc(Nc2nc(SC)nc(-c3cccc([N+](=O)[O-])c3)c2C#N)c1`, the growth was 78.3%.

Take `CCCCC/C(C=C(C#N)C#N)=C/c1ccccc1`: the growth was 68.9%.

In the case of `Cn1c(=O)c2c(nc3n(-c4ccc(Cl)cc4Cl)c(Sc4nc(-c5ccccc5)c(C#N)c(=O)[nH]4)cn23)n(C)c1=O`, the growth was 65%. With `Cc1ccc(C2=NN3C(C2)c2cc(Br)ccc2OC32CCN(Cc3ccccc3)CC2)o1` (configuration not stated), the growth was 94.9%. With `CCCCCCN(CCCCCC)C(=N)c1ccnc2ccccc12`, the growth is 72.5%. For the molecule `O=C1Nc2c(ccc(Cl)c2Cl)/C1=C\c1ccc(C(F)(F)F)cc1`, the growth is 68.8%. As to `C=CC(=O)Nc1cccc(-c2nc(SC)nc(NCc3ccccc3)c2C#N)c1`, the growth was 61.1%.

Turning to `CC1=CC(C)(C)Nc2ccc(Cc3ccc4c(c3)C(C)=CC(C)(C)N4)cc21`, the growth was 97.1%. As to `CCCN1CCN(c2ccc3nc(-c4ccc5nc(-c6ccc(OCC)cc6)[nH]c5c4)[nH]c3c2)CC1`, the growth was 19.5%. Consider `COc1ccc(C(=O)COc2ccc(/C=C3\COc4ccc(OC)cc4C3=O)cc2)cc1`, for which the growth was 77.6%. For `CC(=O)O[C@H]1C(=O)[C@@]2(C)[C@H]([C@H](OC(=O)c3ccccc3)[C@]3(O)C[C@H](OC(=O)[C@H](OC(=O)CCC(=O)OC4CCC(S/N=C(N)/N=C(\N)N(C)C)CC4)[C@@H](NC(=O)c4ccccc4)c4ccccc4)C(C)=C1C3(C)C)[C@]1(OC(C)=O)CO[C@@H]1C[C@@H]2O` (some centres not stated), the growth is 39.3%.
